Sfp inh = blocks B. subtilis Sfp PPTase activity; Biochemical Sfp PPTase activity, qHTS; actives 3.5% (n = 310,000); Potency, µM, for the others: largest response in the series, negative = inhibition, actives largely listed as inhibitors; Q9F4F7;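 also: the enzyme is Sfp with the accession as filed and its product quenches rhodamine fluorescence; potency is read from the fitted curve at half-maximal effect; 0% = enzyme reaction without inhibitor and -100% = no enzyme wells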
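After 15 min at room temperature with compound, 15 nM Sfp received 5 uM rhodamine-CoA plus 12.5 uM BHQ-2-ybbR (50 mM Hepes pH 7.6, 10 mM MgCl2). Rate came from the fluorescence difference over 30 min, ex 525/em 598 nm.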
Tau fluor counter = counter-screen for tau fibril formation inhibitors. Potency, µM (doses to about 57.7 µM), inactives show top-dose activity change, negative = decrease. tau K18 P301L Alexa594 fluorescence, heparin fibrillization. AID 1463. actives 0.93% (n = 280,000); also: potency is read from the fitted curve at half-maximal effect; nearly all actives have a fitted effect of over 55% in size
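Human tau K18 P301L (15 uM unlabeled, 0.24 uM Alexa 594-labeled) in 100 mM sodium acetate pH 7 with 20 uM heparin, 6 hr at 37 C. ThT 30 uM added, 1 hr ambient; Alexa 594 FP and total fluorescence read at 555/632 nm.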
Coupling enz = counter-screen for Giardia aldolase inhibitors: coupling enzyme system; coupling enzyme system counterscreen, AmpLite Red fluorescence; activity change, negative = inhibition, % at 58.2 µM, hits read low; actives 0.67% (n = 290,000); AID 2472; in the data active = activity change below about -30%
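Compounds tested against the coupling enzymes alone at 57.5 uM final; readout was AmpLite Red fluorescence (525/598 nm) after 20 min at RT.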
Tau fibril FP = blocks human tau fibril formation measured by polarization; AID 1468; K18 P301L tau heparin fibrillization, Alexa594 FP, 6 h; P10636; actives 0.39% (n = 280,000); Potency, µM (top dose mostly 57.7 µM), without a hit: top-dose activity, negative = inhibition, usual class: inhibitors; also: potency is read from the fitted curve at half-maximal effect; nearly all actives have a fitted effect of over 55% in size
Target sequence (P10636 561-689 P618L limits assumed): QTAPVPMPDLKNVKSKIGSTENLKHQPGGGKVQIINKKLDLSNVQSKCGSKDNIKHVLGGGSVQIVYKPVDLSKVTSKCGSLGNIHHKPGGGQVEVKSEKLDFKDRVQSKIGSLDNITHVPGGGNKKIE
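Quantitative HTS format: compounds meet 15 uM recombinant K18 P301L tau and Alexa 594-tau tracer in 100 mM sodium acetate pH 7; 20 uM heparin triggers fibrillization at 37 C over 6 hr; FP gives the signal.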
Tau ThT inhib = inhibitors of human tau fibril formation, thioflavin T binding. recombinant tau K18 P301L (four-repeat tau fragment), heparin-induced fibrillization, ThT fluorescence. Potency, µM (highest dose often 57.4 µM), for the others: top-dose activity, negative = inhibition, usual class: inhibitors. actives 2.1% (n = 270,000). AID 1460; also: potency is read from the fitted curve at half-maximal effect; nearly all actives have a fitted effect of over 55% in size
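Aggregation was driven by heparin (20 uM final) acting on recombinant tau […] bearing P301L in 100 mM sodium acetate pH 7; fibrils were detected with Thioflavin T.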
Active calls of the source: *; ? = inconclusive; . = no result shown; [ ] = remark or other dose. Shown are actives, neighbours in structure and some others; about 5.2% of the full set was active somewhere. Unless noted, calls follow the shape of the dose curve; as a rule, active = well fitted curve in the direction sought with a large enough effect; inconclusive = small, poorly fitted or top-dose-only effect, or another doubt; inactive = no such curve, though single readings can be large; an effect the other way counts as inactive or inconclusive. Unless noted, % is scaled to controls: 0 for no effect and ±100 for the full control effect.

SMILES	Sfp inh	Tau fluor counter	Coupling enz	Tau fibril FP	Tau ThT inhib
Cn1cc([N+](=O)[O-])c(C(=O)Nc2ccc(-c3nc4ccccc4[nH]3)cc2)n1	8.2%	-10.0%	3.0	9.6%	?
O=C(CN1CCOCC1)Nc1c2c(nc3ccccc13)N(Cc1ccccc1)CC2	2.5%	-4.8%	-7.0	7.3%	-5.9%
CC1CC=CC2C1C(=O)N(Cc1ccccc1)C2c1ccc2ccccc2c1C=Cc1ccccc1 (stereo not drawn)	?	.	0.2	.	.
Cc1nnc(N/N=C/c2cc([N+](=O)[O-])c(N3CCC(C)CC3)cc2N2CCC(C)CC2)n1N	?	?	-44.6*	-13.7%	17.8µM*
O=C1CC(c2ccccc2F)c2c(c3ccccc3[nH]c2=O)O1 (stereo not drawn)	-14.9%	13.3%	7.2	-3.1%	.
COc1ccc(-c2noc(CSCC(=O)Nc3ccc(C)cc3Br)n2)cc1OC	.	-20.4%	.	6.7%	?
COc1cccc(-c2nn[nH]n2)c1O	50.1µM*	11.1%	6.0	0.7%	2.6%
O=S(=O)(c1ccc(F)cc1)N1CN(Cc2ccco2)c2nc3ccccc3nc21	56.2µM*	?	0.7	?	31.6µM*
Cc1ccc(SCC(c2ccccc2)N2CCN(CCc3ccccc3)CCC2=O)cc1 (stereo not drawn)	-4.8%	.	3.8	.	.
O=c1[nH]n2c(=O)c3c([nH]c2c1N=Nc1cccc(C(F)(F)F)c1)CCCC3	10.7%	-25.0%	5.5	0.4%	2.82µM*
Cc1cc(CN(C)C(=O)CC2C(=O)NCCN2Cc2c(F)cccc2Cl)n[nH]1 (stereo not drawn)	50.1µM*	4.8%	-17.2	-4.7%	-5.6%
COc1cccc(NC(=O)c2cc(-c3ccc(C)o3)nc3ccccc23)c1	50.1µM*	.	0.1	.	.
O=C(NC(=S)Nc1cccc([N+](=O)[O-])c1)c1ccccc1	44.7µM*	-27.7%	1.2	?	?
CCc1cccc(-n2c(=O)c3cccnc3n2CC(=O)Nc2ccc(F)c(C)c2)c1	.	-25.9%	.	?	-0.6%
Cc1ccc(C(=O)N/N=C2\SCC(=O)N2c2cc(C)ccc2C)cc1	70.8µM*	-12.6%	7.1	-2.8%	-10.3%
Cc1nc(NS(=O)(=O)c2ccccc2)sc1NC(=O)Nc1ccc(Cl)cc1	79.4µM*	?	5.8	10.5%	?
CNC(=S)/N=C(\Nc1ccc(C)cc1)c1ccccc1	7.08µM*	-4.8%	3.3	3.6%	.
OC[C@H](S)CS	2.24µM*	.	.	.	.
Cc1[nH][nH]c(=O)c1C(c1c(C)[nH][nH]c1=O)c1cn(Cc2ccc(Cl)c(Cl)c2)c2ccccc12	-12.9%	?	-49.1*	?	10µM*
Cc1ccc2c(CN3CCCc4ccccc43)cc(=O)oc2c1C	-24.1%	-19.6%	-52.6*	-6.4%	?
CCn1c(SCC(=O)NCc2ccco2)nc2c(c1=O)SC(C)C2 (stereo not drawn)	39.8µM*	5.0%	6.1	-3.1%	-3.2%
Cc1cc(C)n(CC(O)Cn2c3ccc(Br)cc3c3cc(Br)ccc32)c(=O)n1 (stereo not drawn)	-24.8%	-28.3%	-2.0	-13.3%	-24.4%
CCSC1=N/C(=C\c2ccc(C)s2)C(=O)S1	?	-29.0%	0.2	-8.7%	?
CCc1ccc(-n2c(=O)c3ccccc3n3c(=S)[nH]nc23)cc1	44.7µM*	.	-3.2	.	.
O=C(O)CCc1ccc(-c2cccs2)n1CCc1ccccc1	20µM*	-16.4%	6.9	-12.5%	?
SMILES	Sfp inh	Tau fluor counter	Coupling enz	Tau fibril FP	Tau ThT inhib
CC(C)c1cc(C(=O)Nc2sc3c(c2C#N)CCC3)no1	?	-17.9%	-0.9	-2.0%	-18.0%
CCCCOC(=O)C(C)Nc1n[nH]c(=S)[nH]c1=O (stereo not drawn)	50.1µM*	-5.6%	3.0	5.3%	-15.0%
CCOC(=O)N1CCN(CCC(=O)c2ccc(Cl)cc2)CC1	50.1µM*	11.0%	8.4	?	6.5%
CCOc1ccc(NC(=O)CN2C(=O)C(c3ccccc3)=NC23CCC(C)CC3)cc1 (stereo not drawn)	.	-25.5%	.	-6.6%	-14.5%
S=C(Nc1ccc(Br)cc1Cl)Nn1cnnc1	22.4µM*	1.9%	5.9	-8.8%	-4.3%
Cc1ccc2[nH]c(O)c(N=Nc3nc4ccccc4s3)c2c1	2.4%	?	2.0	0.8%	.
c1ccc(Nc2nc(NCc3ccco3)c3ccccc3n2)cc1	15.8µM*	?	-2.8	-10.9%	9.7%
Cc1ccc(/C(N)=N/OC(=O)CCc2ccccc2)cc1	-13.2%	?	-1.4	?	31.6µM*
CCOC(=O)CSc1nc(-c2ccccc2)ns1	15.8µM*	1.6%	4.4	3.4%	-3.2%
Cc1ccc2c(C)c(C(=O)N3CCN(Cc4ccc5c(c4)OCO5)CC3)oc2c1C	79.4µM*	.	0.6	.	.
COc1ccc(C(=O)Nc2ccc3nc(SCC(=O)N(C)c4ccccc4)sc3c2)cc1	.	?	.	?	-4.0%
COC(=O)c1ccc(NC(=O)CC2C(=O)N(c3ccc(F)cc3)C(=O)N2Cc2ccc(OC)cc2)cc1 (stereo not drawn)	.	-22.9%	.	-13.6%	10.9%
COc1ccc(CCNC(=O)CCn2c(=O)c3ccccc3n(Cc3ccccc3C)c2=O)cc1OC	.	-13.9%	.	-17.5%	-5.0%
Nc1ccccc1Nc1cc(-c2ccccc2)[nH]n1	-1.7%	?	-0.8	7.5%	14.1µM*
CC(=O)OCC1OC(n2c(Br)nc3c(=O)[nH]c(N)nc32)C(OC(C)=O)C1OC(C)=O (stereo not drawn)	-0.5%	-9.0%	4.4	-2.4%	-5.4%
O=S(=O)(N/N=C\c1ccc(-c2ccccc2Cl)o1)c1ccccc1	44.7µM*	7.5%	6.9	0.2%	5.0%
COc1ccc(C(=O)Nc2ccc3nc(N4CCC(C)CC4)cc(C)c3c2)cc1	.	5.01µM*[quencher]	.	-7.1%	?
Cc1ccc2c(CN3CCCCC3)cc(=O)oc2c1C	0.4%	.	3.7	.	.
CCOc1ccccc1CNC(=O)c1cc(-c2ccc(OC)cc2)nc2ccc(C(C)C)cc12	.	-13.4%	.	-2.6%	-3.5%
CC(C)(c1ccccc1)c1ccc(OCCCN2CCNCC2)cc1	39.8µM*	-1.2%	1.9	8.2%	?
COc1ccc(C2CC(c3c(-c4ccccc4)c4cc(Cl)ccc4[nH]c3=O)=NN2S(C)(=O)=O)cc1 (stereo not drawn)	3.3%	-19.8%	0.4	?	-5.0%
COC(=O)c1ccc2c(=O)n(NC(C)=O)c(=S)[nH]c2c1	3.98µM*	5.0%	3.9	-3.6%	-11.5%
CS(=O)(=O)N1N=C(c2ccco2)CC1c1ccccc1Cl (stereo not drawn)	4.5%	-14.1%	0.7	-2.5%	-14.0%
Cc1cccc(CCn2c(=O)c3ccccc3n(Cc3cccc(F)c3)c2=O)c1	.	?	.	-12.6%	?
CNc1oc(C)nc1S(=O)(=O)c1ccccc1	31.6µM*	-20.3%	-1.4	?	?
